The values below come from PMC5540273 (PLoS ONE, 2017).

Where “and” joins values, the source holds several entries; their conditions need not be identical. Identical values can stand only once. Like-named read-outs stand apart in the source and are kept apart here.

The test system of one assay is CHEK1. The settings on record: concentration: 1 μM, replicates: in singlicate, n = 1.
Another assay deals with CHEK2. The settings on record: concentration: 1 μM, replicates: in singlicate, n = 1.
The next assay concerns CIT. The settings on record: concentration: 1 μM, replicates: in singlicate, n = 1.
For the next assay, the system named is CLK1. The settings on record: concentration: 1 μM, replicates: in singlicate, n = 1.
The subject of a further assay is CLK2. The settings on record: concentration: 1 μM, replicates: in singlicate, n = 1.
Another assay relates to CLK3. The settings on record: concentration: 1 μM, replicates: in singlicate, n = 1.
In another assay the test system is CLK4. The settings on record: concentration: 1 μM, replicates: in singlicate, n = 1.
In the next assay the test system is CSF1R-autoinhibited. The settings on record: concentration: 1 μM, replicates: in singlicate, n = 1.
A further assay concerns CSF1R. The settings on record: concentration: 1 μM, replicates: in singlicate, n = 1.
The test system of another assay is CSK. The settings on record: concentration: 1 μM, replicates: in singlicate; n = 1.
A further assay concerns CSNK1A1L. The settings on record: concentration: 1 μM, replicates: in singlicate, n = 1.
The next assay deals with CSNK1A1. The settings on record: concentration: 1 μM, replicates: in singlicate, n = 1.
For another assay, the system named is CSNK1D. The settings on record: concentration: 1 μM, replicates: in singlicate, n = 1.
The next assay relates to CSNK1E. The settings on record: concentration: 1 μM, replicates: in singlicate, n = 1.
Another assay relates to CSNK1G1. The settings on record: concentration: 1 μM, replicates: in singlicate, n = 1.
A further assay relates to CSNK1G2. The settings on record: concentration: 1 μM, replicates: in singlicate, n = 1.
In another assay the test system is CSNK1G3. The settings on record: concentration: 1 μM, replicates: in singlicate, n = 1.
Another assay deals with CSNK2A1. The settings on record: concentration: 1 μM, replicates: in singlicate, n = 1.
The subject of the next assay is CSNK2A2. The settings on record: concentration: 1 μM, replicates: in singlicate, n = 1.
A further assay relates to T1, CTK.
T1 construct: gene MATK
The settings on record: concentration: 1 μM, replicates: in singlicate; n = 1.
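Also: KINOMEscan kinase panel screen.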

As to `CNc1ncnc2[nH]ncc12` [SKF-18355], the “%Inh” value with CHEK1 was determined as 0%; with CHEK2 it was 0%; in the assay on CIT it was 9%; in the assay with CLK1, 19%; with CLK2, 8%; in the assay with CLK3, 9%. The “%Inh” value with CLK4 is listed as 0%; in the assay on CSF1R-autoinhibited it was 0%; with CSF1R, 0%; in the assay with CSK it was 0%; in the assay on CSNK1A1L it was 0%; in the assay on CSNK1A1 it was 14%. Further, the “%Inh” value in the assay on CSNK1D worked out at 0%; in the assay with CSNK1E, 32%; in the assay on CSNK1G1, 0%; with CSNK1G2, 0%; in the assay on CSNK1G3, 11%; in the assay with CSNK2A1 it was 0%. In addition, the figures for the “%Inh” value with CSNK2A2 and in the assay on CTK were 3% and 18%, respectively.

`Nc1nc(-c2ccc3c(N)n[nH]c3c2)cc(N2CCCC2)n1` [GSK2227430]: the “%Inh” value worked out at 9% in the assay with CHEK1; 0% in the assay on CHEK2; 0% in the assay on CIT; 26% in the assay with CLK1; 1% with CLK2; 0% in the assay with CLK3. In addition, the “%Inh” value in the assay on CLK4 was found to be 36%; in the assay with CSF1R-autoinhibited, 0%; in the assay with CSF1R, 2%; with CSK, 0%; with CSNK1A1L it was 0%; with CSNK1A1, 0%. The “%Inh” value in the assay with CSNK1D is 0%; in the assay with CSNK1E it was 25%; in the assay with CSNK1G1 it was 0%; in the assay on CSNK1G2, 0%; in the assay on CSNK1G3 it was 19%; with CSNK2A1, 0%. For the same compound, the “%Inh” value in the assay with CSNK2A2 came to 4%; in the assay on CTK, 0%.

Regarding `CCc1nc(-c2cccc(C)c2)c(-c2ccnc(NCc3ccccc3)c2)s1`, the “%Inh” value in the assay on CHEK1 is on record as 0%; in the assay with CHEK2 it was 10%; in the assay with CIT, 29%; with CLK1, 0%; with CLK2, 11%; with CLK3, 0%. Further, the “%Inh” value is reported as 0% in the assay with CLK4; 0% in the assay on CSF1R-autoinhibited; 6% in the assay on CSF1R; 0% in the assay with CSK; 11% with CSNK1A1L; 8% in the assay with CSNK1A1. For the same compound, the “%Inh” value is 29% with CSNK1D; 8% with CSNK1E; 0% in the assay with CSNK1G1; 0% in the assay on CSNK1G2; 0% in the assay on CSNK1G3; 0% in the assay with CSNK2A1. Moreover, the “%Inh” value with CSNK2A2 was 0%; with CTK, 17%.

Consider `Fc1ccc(-c2ncn(CCCN3CCOCC3)c2-c2ccccn2)cc1` [SB-211742], for which the “%Inh” value in the assay with CHEK1 worked out at 0%; with CHEK2, 0%; in the assay with CIT it was 8%; in the assay on CLK1, 8%; in the assay with CLK2, 8%; in the assay with CLK3, 3%. Besides, the “%Inh” value in the assay on CLK4 came to 0%; in the assay with CSF1R-autoinhibited it was 0%; in the assay on CSF1R, 0%; with CSK, 0%; in the assay on CSNK1A1L it was 0%; with CSNK1A1, 36%. Moreover, the “%Inh” value with CSNK1D was 10%; in the assay with CSNK1E, 9%; with CSNK1G1, 5%; with CSNK1G2 it was 0%; with CSNK1G3, 0%; with CSNK2A1, 0%. Further, the “%Inh” value with CSNK2A2 and with CTK was 0% each time.

As for `O=C(c1ccc(-c2cc(-c3c[nH]nc3-c3ccccn3)ccn2)cc1)N1CCOCC1` [GW812171], the “%Inh” value in the assay on CHEK1, in the assay on CHEK2, in the assay with CIT, in the assay on CLK1, in the assay with CLK2 and with CLK3 was 0% each time. Also, the “%Inh” value was 0% with CLK4; 12% with CSF1R-autoinhibited; 16% in the assay on CSF1R; 51% in the assay on CSK; 0% with CSNK1A1L; 32% in the assay with CSNK1A1. Besides, the “%Inh” value in the assay on CSNK1D was 49%; in the assay with CSNK1E, 17%; with CSNK1G1 it was 19%; with CSNK1G2, 0%; in the assay with CSNK1G3 it was 0%; in the assay on CSNK2A1 it was 0%. In addition, the entries for the “%Inh” value in the assay with CSNK2A2 and with CTK were 0% and 49%, respectively.

With `NCCNS(=O)(=O)c1ccc(-c2ccnc3[nH]ccc23)cc1` [GSK977617], the “%Inh” value is 8% and 21% with CHEK1 (1 µM); 72% and 63% in the assay on CHEK2 (1 µM); 65% and 48% in the assay on CIT (1 µM); 95.5% and 95.4% with CLK1 (1 µM); 94.8% and 95.5% in the assay with CLK2 (1 µM); 64% and 83% in the assay on CLK3 (1 µM). Also, the “%Inh” value is 97.7% and 96% in the assay on CLK4 (1 µM); 11% and 0% in the assay on CSF1R-autoinhibited (1 µM); 46% and 19% in the assay with CSF1R (1 µM); 0% in the assay with CSK; 76% and 61% in the assay on CSNK1A1L (1 µM); 88% and 93.1% in the assay on CSNK1A1 (1 µM). Besides, the “%Inh” value with CSNK1D (1 µM) was 77% and 70%; in the assay on CSNK1E (1 µM), 85% and 86%; in the assay with CSNK1G1 (1 µM), 20% and 0%; in the assay on CSNK1G2 (1 µM), 58% and 24%; in the assay on CSNK1G3 (1 µM) it was 51% and 59%; in the assay with CSNK2A1 (1 µM) it was 72% and 56%. For the same compound, the “%Inh” value was 63% and 56% in the assay on CSNK2A2 (1 µM); 0% in the assay with CTK.

Take `[2H]C([2H])(c1cccc(C(F)(F)F)c1C)n1ccn2c(=O)nc(N3CCOCC3)cc12` [GSK2336394]: the “%Inh” value with CHEK1 amounted to 0%; in the assay on CHEK2 it was 0%; in the assay with CIT, 11%; with CLK1, 20%; in the assay on CLK2, 0%; in the assay on CLK3, 14%. Further, the “%Inh” value is on record as 12% with CLK4; 0% in the assay with CSF1R-autoinhibited; 0% in the assay with CSF1R; 0% with CSK; 16% in the assay with CSNK1A1L; 0% with CSNK1A1. Besides, the “%Inh” value in the assay on CSNK1D was determined as 19%; with CSNK1E it was 12%; in the assay on CSNK1G1, 9%; with CSNK1G2, 0%; in the assay with CSNK1G3 it was 19%; in the assay with CSNK2A1 it was 0%. Moreover, the “%Inh” value in the assay on CSNK2A2 and in the assay with CTK was 0% each time.

For the compound `O=C(Nc1n[nH]c2cc(-c3cccc(F)c3)ccc12)C1CC1` [SB-735464], the “%Inh” value is given as 0% in the assay with CHEK1; 0% with CHEK2; 20% in the assay with CIT; 12% with CLK1; 9% in the assay with CLK2; 22% in the assay with CLK3. Further, the “%Inh” value in the assay with CLK4 turned out to be 7%; in the assay on CSF1R-autoinhibited, 0%; in the assay with CSF1R, 2%; in the assay on CSK, 2%; in the assay with CSNK1A1L, 10%; in the assay with CSNK1A1 it was 0%. For the same compound, the “%Inh” value in the assay on CSNK1D was determined as 0%; in the assay with CSNK1E, 0%; with CSNK1G1, 0%; in the assay with CSNK1G2, 0%; with CSNK1G3, 0%; with CSNK2A1 it was 3%. Also, the “%Inh” value in the assay on CSNK2A2 was 24%; in the assay with CTK it was 49%.

`NS(=O)(=O)c1cccc(-c2ccc3ncc(N4CCOCC4)nc3c2)c1` [GSK1535721]: the “%Inh” value in the assay with CHEK1 is given as 0%; with CHEK2 it was 37%; in the assay with CIT, 7%; in the assay on CLK1 it was 11%; in the assay with CLK2 it was 12%; in the assay on CLK3 it was 0%. Further, the “%Inh” value in the assay on CLK4 came to 18%; with CSF1R-autoinhibited, 8%; in the assay with CSF1R, 0%; in the assay with CSK, 0%; in the assay on CSNK1A1L, 0%; in the assay on CSNK1A1 it was 0%. For the same compound, the “%Inh” value amounted to 16% in the assay on CSNK1D; 0% in the assay on CSNK1E; 12% in the assay on CSNK1G1; 0% with CSNK1G2; 19% in the assay with CSNK1G3; 4% in the assay with CSNK2A1. The results for the “%Inh” value in the assay on CSNK2A2 and in the assay on CTK were 18% and 0%, respectively.

Consider `O=C(NCCCN1CCOCC1)c1cccc(Nc2nccc(Nc3ccc(Oc4ccccc4)cc3)n2)c1` [GW663929], for which the “%Inh” value in the assay with CHEK1 came out at 9%; in the assay on CHEK2, 40%; in the assay with CIT, 9%; with CLK1, 22%; with CLK2, 28%; in the assay on CLK3, 0%. Further, the “%Inh” value with CLK4 was 11%; in the assay on CSF1R-autoinhibited, 9%; in the assay with CSF1R, 33%; with CSK, 88%; in the assay on CSNK1A1L it was 0%; with CSNK1A1, 0%. Further, the “%Inh” value amounted to 3% with CSNK1D; 0% in the assay on CSNK1E; 18% in the assay with CSNK1G1; 0% in the assay with CSNK1G2; 11% with CSNK1G3; 10% in the assay with CSNK2A1. In addition, the “%Inh” value is on record as 21% in the assay with CSNK2A2 and 11% in the assay on CTK.
